“And” between values parts separate entries of the source, which are not always exact repeats. Identical values can stand only once. Records with an inconclusive call do not appear. Values without a mark were called inactive. The source made the active and inactive calls. Calls come from the whole dose curve; as a rule, active = well fitted inhibition curve with a large enough effect; inconclusive = small, poorly fitted or top-dose-only effect; inactive = flat fitted curve, though single readings scatter. Where a SMILES comes first, the peptide text is derived from it. [ ]: non-standard residue; d: D form. pGlu = O=C1CC[C@@H](C(=O)O)N1
% is set by controls: 0 for no effect and ±100 for the full control effect; potency is the fitted concentration of half-maximal effect.

For the experiment, the system named is KB-3-1. As to the kind of experiment: Cytotoxic Profiling of Annotated Libraries Using Quantitative High-Throughput Screening (AID 1296008). Note: nearly all actives have a fitted effect of over 60% in size. The conditions noted are these: Five cell lines viability, CellTiter-Glo ATP luminescence, 48-72 h; max response: active compounds read low. The text has this: Cell-based phenotypic screening is a commonly used approach to discover biological pathways, novel drug targets, chemical probes and high-quality hit-to-lead molecules. Many hits identified from high-throughput screening campaign are ruled out through a series of follow-up potency, selectivity/specificity, and cytotoxicity assays. Prioritization of molecules with little or no cytotoxicity for a more in-depth downstream evaluation influence the future direction of projects, so cytotoxicity profiling of the screening libraries at early stage is essential for increasing the likelihood of candidate success. […] For the annotated library, we also examined the primary targets and mechanistic pathways regularly associated with cell death. To our knowledge, this is the first study to use high-throughput screening to profile large libraries for cytotoxicity assessment in both normal and cancer cell lines. In summary, the results generated here constitutes a valuable resource for the scientific community and provides insight on identifying cytotoxic compounds with particular mechanisms of action, and prioritizing compounds with suitable cytotoxicity profile for further evaluation.
A pintool (Kalypsys) was used to transfer 23 nL of compound solution to the 1536-well assay plates. After 48 or 72 hr incubation at 37 degree Celsius, 5% CO2 and 95% humidity, 2.5 uL of CellTiter-Glo (Promega) was dispensed into each well using a dispenser (Aspect Automation, St. Paul, MN) with solenoid valves (Lee Valves, Westbrook CT). Plates were left at room temperature for 10 min before imaging the ATP-coupled luminescence using a ViewLux microplate imager (PerkinElmer, Waltham, MA).
Consider `CC(O)[C@@H]1NC(=O)[C@H](Cc2ccccc2)NC(=O)[C@H](C(C)O)NC(=O)[C@H](CCCCN)NC(=O)[C@H](Cc2c[nH]c3ccccc23)NC(=O)[C@H](Cc2ccccc2)NC(=O)[C@H](Cc2ccccc2)NC(=O)[C@H](CC(N)=O)NC(=O)[C@H](CCCCN)NC(=O)[C@@H](NC(=O)CNC(=O)[C@H](C)N)CSSC[C@@H](C(=O)O)NC(=O)[C@H](CO)NC1=O` (stereo not given in full), for which the max response is -3.89%.
On the same count and under the same terms, the same measure for `OC1OC[C@@H](O)[C@H](O)[C@@H]1O` (stereo not given in full): 12.5%; for `[O]=[Bi][O][Bi]=[O]`: -13.6%; for `N=C(N)c1ccc(/C=C/c2ccc(C(=N)N)cc2O)cc1`: -19%.
The same measure, in the same setting: to `CNCC(O)c1ccc(OC(=O)C(C)(C)C)c(OC(=O)C(C)(C)C)c1` (stereo not given) belongs -7.58%; to `O=C(O)c1ccc(NC(=O)[C@H](Cc2ccc(O)cc2)NC(=O)c2ccccc2)cc1`, 7.82%.
Still for that read-out and setting: to `OCc1ccccc1` belongs 7.88%; to `Cc1ccc(S(=O)(=O)NCl)cc1`, 2.64%.
As to `C[C@H]1[C@@H](OC(=O)CCC(=O)O)O[C@@H]2OC3(C)CC[C@H]4[C@H](C)CC[C@@H]1[C@@]24OO3`, the Potency was 16.4 µM (active).
Regarding `c1ccc2ccccc2c1`, the max response was -0.155%.
Same read-out and setting: the same measure for `C=CCOc1ccc(CC(=O)O)cc1Cl`: 11.1%; for `Oc1ccc(Cl)c2c1CCC2`: -14.4%; for `NCC[C@H](O)C(=O)N[C@@H]1C[C@H](N)[C@@H](O[C@H]2O[C@H](CN)[C@@H](O)[C@H](O)[C@H]2O)[C@H](O)[C@H]1O[C@H]1O[C@H](CO)[C@@H](O)[C@H](N)[C@H]1O`: 3.67%.
Still for that read-out and setting: to `OCCCNc1ccccc1` belongs 2.06%.
Still for that read-out and setting: the same measure for `CCN(CC)CCC(=O)N1c2ccccc2Sc2ccc(Cl)cc21`: 24.4%.
On to `CCCCCCCCCCCC(=O)N(CCO)CCO`, for which the max response was -11.5%.
Still for that read-out and setting: the same measure for `Cc1cc(C(=O)NCCc2ccc(S(=O)(=O)NC(=O)NN3CCCCCC3)cc2)no1`: 8.89%.
The same measure, in the same setting: to `CC(=O)O[C@@H]1CC2CCC1(C)C2(C)C` (stereo not given in full) belongs -0.31%; to `CC[C@H](C)[C@H](NC(=O)[C@H](Cc1ccccc1)NC(=O)[C@H](C)NC(=O)[C@H](CC(=O)O)NC(=O)[C@H](CCCCN)NC(=O)[C@H](CO)NC(=O)[C@@H]1CCCN1C(=O)[C@@H]1CCC(=O)N1)C(=O)NCC(=O)N[C@@H](CC(C)C)C(=O)N[C@@H](CCSC)C(N)=O` ([pGlu]PSKDAFIGLM-NH2), 17.8%; to `C=C1CC[C@H](O)CC1=C/C=C1\CCC[C@]2(C)[C@@H]([C@H](C)CCCC(C)(C)O)CC[C@@H]12`, 5.57%.
In the case of `CC1CCCC(C)N1NC(=O)c1ccc(Cl)c(S(N)(=O)=O)c1` (stereo not given), the max response was 1.28%.
Same read-out and setting: the same measure for `O=C(O)/C=C/C(=O)Nc1ccc(S(=O)(=O)Nc2nccs2)cc1`: -6.18%.
Regarding `CC[C@@H](C(=O)[C@@H](C)[C@@H](O)[C@H](C)[C@@H]1O[C@@H]([C@@H](CC)C(=O)O)CC[C@@H]1C)[C@H]1O[C@]2(C=C[C@@H](O)[C@]3(CC[C@@](C)([C@H]4CC[C@](O)(CC)[C@H](C)O4)O3)O2)[C@H](C)C[C@@H]1C`, the max response is -24.3%.
Same read-out and setting: to `COc1ccc2nc(NC(=O)Nc3ccccc3)sc2c1` belongs 36.1%; to `C[C@@H]1NC(=O)[C@@H](N)CNC(=O)[C@H](C2CCNC(N)=N2)NC(=O)/C(=C/NC(N)=O)NC(=O)[C@H](CNC(=O)C[C@@H](N)CCCN)NC1=O` (stereo not given in full), -2.35% and -9.97%.
As for `C[C@]12CC[C@@H]3c4ccc(OC(=O)c5ccccc5)cc4CC[C@H]3[C@@H]1CC[C@@H]2O`, the max response was -12.6%.
On to `C[C@H](CCCC(C)(C)O)[C@H]1CC[C@H]2[C@@H]3CC=C4C[C@@H](O)CC[C@]4(C)[C@H]3CC[C@]12C`, for which the max response is 2.18%.
Still for that read-out and setting: to `S=C=Nc1ccc(N=C=S)cc1` belongs -15.9%; to `OCCOCCOCCO`, -12.6%.
Same read-out and setting: to `CO/N=C(/C(=O)N[C@@H]1C(=O)N2C(C(=O)O)=C(COC(N)=O)CS[C@H]12)c1ccco1` belongs -4.54% and -18.4%; to `CN1C(=O)OC(C)(C)C1=O`, 3.96%.
The same measure, in the same setting: the same measure for `C[C@@H]1C[C@H]2[C@@H]3C[C@H](F)C4=CC(=O)C=C[C@]4(C)[C@@]3(Cl)[C@@H](O)C[C@]2(C)[C@H]1C(=O)COC(=O)C(C)(C)C`: 41.6%; for `CC(C)(C)CC(C)(C)c1ccc(OCCO)cc1`: -16.2%; for `O=C(O)c1cc(O)c2c(c1)[C@H]([C@H]1c3cc(C(=O)O)cc(O)c3C(=O)c3c(O[C@@H]4O[C@H](CO)[C@@H](O)[C@H](O)[C@H]4O)cccc31)c1cccc(O[C@@H]3O[C@H](CO)[C@@H](O)[C@H](O)[C@H]3O)c1C2=O`: -13.8%.
Take `NC(=O)[C@@H]1CCCN1C(=O)[C@H](Cc1cnc[nH]1)NC(=O)[C@@H]1CCC(=O)N1`: the max response was 0.162%.
Still for that read-out and setting: to `O=C(O)[C@H]1CN(C/C=C/P(=O)(O)O)CCN1` belongs 9.65%; to `C/C(=C\C(=O)OCCCCCCCCC(=O)O)C[C@@H]1OC[C@H](C[C@@H]2O[C@H]2[C@@H](C)[C@H](C)O)[C@@H](O)[C@H]1O`, -2.38%.
Same read-out and setting: to `Oc1ccc(/C=C/c2cc(O)cc(O)c2)cc1` belongs 36.2%; to `CN(CCO)CC(O)Cn1cnc2c1c(=O)n(C)c(=O)n2C` (stereo not given) (tested in a mixture with another compound), -4.03%; to `O=C(Cc1cccs1)N[C@@H]1C(=O)N2C(C(=O)[O-])=C(C[n+]3ccccc3)CS[C@H]12`, 6.88%.

The record behind these values is PubChem BioAssay (NCATS).
